Out of some 310,000 compounds screened, about 14,000 (4.5%) showed an effect of 50% or more. Effects have a minus sign here. The sample holds strong results, similar compounds and a random draw of the others, so the mix is not that of the screen.
What follows are compounds tested against human ether-à-go-go-related gene (hERG) potassium channel (human, UniProt Q12809) (assay: primary screen, population patch clamp on CHO cells stably expressing hERG; higher = less effect of the substance).
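Further: peak tail current of the secondary pulse compared with the same well before compound.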

Sequence of human ether-à-go-go-related gene (hERG) potassium channel (Q12809 whole entry, looked up): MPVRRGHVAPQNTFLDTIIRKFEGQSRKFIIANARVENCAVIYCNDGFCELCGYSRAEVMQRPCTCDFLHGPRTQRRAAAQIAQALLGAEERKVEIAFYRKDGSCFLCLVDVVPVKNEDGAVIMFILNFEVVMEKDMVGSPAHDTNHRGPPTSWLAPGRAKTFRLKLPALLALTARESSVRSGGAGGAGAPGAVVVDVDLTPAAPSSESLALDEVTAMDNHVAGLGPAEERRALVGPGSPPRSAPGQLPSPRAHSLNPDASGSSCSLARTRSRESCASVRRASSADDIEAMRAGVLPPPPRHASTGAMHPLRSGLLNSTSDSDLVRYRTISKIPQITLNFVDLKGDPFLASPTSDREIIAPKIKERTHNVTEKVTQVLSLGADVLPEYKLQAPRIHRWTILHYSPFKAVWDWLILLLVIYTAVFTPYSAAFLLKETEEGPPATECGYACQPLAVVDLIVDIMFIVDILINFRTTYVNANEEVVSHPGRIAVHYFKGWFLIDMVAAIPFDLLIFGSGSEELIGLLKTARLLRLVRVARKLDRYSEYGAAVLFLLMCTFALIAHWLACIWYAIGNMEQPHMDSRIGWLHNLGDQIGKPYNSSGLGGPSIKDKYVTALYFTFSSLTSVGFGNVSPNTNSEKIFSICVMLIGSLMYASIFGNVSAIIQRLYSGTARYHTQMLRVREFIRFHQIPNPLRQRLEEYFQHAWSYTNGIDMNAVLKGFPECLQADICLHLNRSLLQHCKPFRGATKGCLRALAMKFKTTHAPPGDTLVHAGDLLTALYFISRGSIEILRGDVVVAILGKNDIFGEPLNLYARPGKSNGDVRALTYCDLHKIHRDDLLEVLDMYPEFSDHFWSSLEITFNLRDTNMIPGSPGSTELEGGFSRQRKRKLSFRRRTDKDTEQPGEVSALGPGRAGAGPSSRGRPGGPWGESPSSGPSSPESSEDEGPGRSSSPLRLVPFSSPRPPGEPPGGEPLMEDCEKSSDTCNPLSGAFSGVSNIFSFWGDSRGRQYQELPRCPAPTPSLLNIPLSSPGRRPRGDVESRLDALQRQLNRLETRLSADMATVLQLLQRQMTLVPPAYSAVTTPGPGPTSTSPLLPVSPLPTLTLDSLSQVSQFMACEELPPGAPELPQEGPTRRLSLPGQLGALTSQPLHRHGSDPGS

Row | Compound | hERG current change (%, negative = inhibition) at 10uM [%]
1 | CCCCCn1c(NC(=O)c2ccco2)c(C(=O)OCC)c2nc3ccccc3nc21 | -80.4
2 | CSc1nnc(NC(=O)c2ccc(C)c(S(=O)(=O)N3CCOCC3)c2)s1 | 0.594
3 | CCCCC[C@H]1CN(CCCC)C(=O)[C@@H]1CC(=O)NCc1ccc(OC)cc1 | -71
4 | COc1ccc(N2C(=O)C3C(C2=O)C3(c2ccccc2)c2ccccc2)cc1 (centres unmarked) | 0.0654
5 | O=C(O)c1ccc2ccccc2c1O.OCc1cc(C(O)CNCCCCCCOCCCCc2ccccc2)ccc1O (centres unmarked) | -45.5
6 | O=C(Oc1ccc(Br)cc1)c1cccnc1 | 4.3
7 | C=CCN1C(=O)C(Cc2ccc(OC)cc2)S/C1=N\N=C\c1cccs1 (centres unmarked) | 13.1
8 | CCN1CCN(C(=O)c2ccccc2N(Cc2ccccc2)S(=O)(=O)c2ccc(C)cc2)CC1 | -53.2
9 | c1ccc(-c2noc(-c3ccccc3-c3ccccc3)n2)cc1 | 5.26
10 | Cc1cc(=O)oc2cc(OCC(=O)N3CCN(C(=O)C4COc5ccccc5O4)CC3)c(Cl)cc12 (centres unmarked) | -48
11 | CCC(C)n1c(-c2cccs2)nc2nc3ccccc3nc21 (centres unmarked) | -4.95
12 | O=C(Nn1cnnc1)c1ccc(Cl)cc1 | 17.7
13 | Cn1c(=O)n(C)c2cc(S(=O)(=O)Nc3ccc(F)cc3)ccc21 | 20.9
14 | O=C(CNC(=O)c1cc2c(n(-c3ccccc3)c1=O)CCCC2=O)c1ccccc1 | -38.5
15 | C/C(=N\OC(=O)c1c(-c2ccccc2Cl)noc1C)c1ccncc1 | -58.6
16 | Cc1cc(N2CCCN(C)CC2)nc2cc(Cl)ccc12 | -61.7
17 | S=c1[nH]nc(-c2ccncc2)n1/N=C/C(Cl)=C\c1ccccc1 | 23.3
18 | Cc1cc(N2CCN(S(=O)(=O)c3ccccc3)CC2)nc2c(C)cccc12 | 23.1
19 | COc1cccc(N2CCN(C(=O)Nc3ccc4c(c3)NC(=O)CO4)CC2)c1 | -75.8
20 | C/C(=C\c1ccccc1F)C1Nc2cccc3cccc(c23)N1 | 13.1
21 | COCc1ccc(C(=O)NC2CCCN(Cc3ccccc3F)C2)o1 (centres unmarked) | 11.2
22 | CCc1cc2c(=O)n(Cc3ccco3)c(SCc3c(C)noc3C)nc2s1 | -5.47

Row | Compound | hERG current change (%, negative = inhibition) at 10uM [%]
23 | Cc1ccc(C)c(NC2=NCCCS2)c1 | 1.48
24 | CC(C)C(c1nnnn1Cc1cccs1)N1CCN(C2CCCC2)CC1 (centres unmarked) | -30.9
25 | Cc1[nH]nc2c1C1(CCC3(CC1)OCCO3)C(C#N)=C(N)O2 | -0.214
26 | O=C(Nc1cccnc1Cl)c1cc(-c2ccccc2O)on1 | -5.16
27 | COC(=O)CC1c2cc(OC)c(OC)cc2CC(=O)c2cc(OC)c(OC)cc21 (centres unmarked) | 6.73
28 | O=C(Nn1c(C2CC2)nc2ccccc2c1=O)c1ccco1 | -8.14
29 | CSCC(C)N1CCC(CCC(=O)NC2CC2)CC1 (centres unmarked) | -18.1
30 | Cc1ccccc1CN1CCC(n2nccc2NC(=O)CCOc2ccccc2)CC1 | -44.9
31 | CC1CN(C(=O)c2ccc(-c3cccc(C(F)(F)F)c3)o2)CC(C)O1 (centres unmarked) | -43.7
32 | O=C(NCCCn1ccnc1)/C(=C/c1ccc(F)cc1)NC(=O)c1ccccc1 | -75.6
33 | C[n+]1c(-c2ccccc2)cc(-c2ccc(O)cc2)cc1-c1ccccc1.[O-][Cl+3]([O-])([O-])[O-] | -61.4
34 | COc1cc(NC(=O)CC(C)n2ccnc2)cc(OC)c1 (centres unmarked) | 10.7
35 | COc1cc(C(=O)NCCCN2CCCC2=O)cc(Br)c1OCc1ccccc1 | -50.7
36 | Cc1ccc(NCc2nnc(SCC(=O)NCc3ccco3)n2CC2CCCO2)cc1Cl (centres unmarked) | -7.7
37 | Cc1cccc(C)c1NC(=O)CN(C)C(=O)c1cccc(NS(=O)(=O)c2ccccc2)c1 | -4.78
38 | CCCc1nn(C(=O)c2ccccc2)c2c1C(=O)CC(C)(C)C2 | 11.5
39 | COc1ccc(/C=C2\COc3ccccc3C2=O)cc1OC | -17.1
40 | O=[N+]([O-])c1ccc(NC(=S)N2CCN(c3ccc(F)cc3)CC2)cc1 | 3.73
41 | COc1cc(OC)c(NC(=O)c2csc(C)c2)cc1Cl | 14.2
42 | C/C(=N\NC(=O)CN1CCN(S(=O)(=O)c2ccc(C)cc2)CC1)c1cccnc1 | -46.9
43 | CC(=O)c1cc(Cl)ccc1OCc1cccc(S(=O)(=O)N2CCOCC2)c1 | -68.9
44 | COc1ccccc1CNc1nc2ccccc2n1CCN1CCCCC1 | -61.5

Row | Compound | hERG current change (%, negative = inhibition) at 10uM [%]
45 | Cc1ccc(NC(=O)CN(C)Cc2ccc(F)cc2)c([N+](=O)[O-])c1 | -17.8
46 | CCSc1nc2c(c(=O)n1-c1ccc(F)cc1)SCC2 | -4.12
47 | CN(C)c1ccc(-c2cccc(C3CC=CC4C3C(=O)N(Cc3ccccc3)C4c3ccc4ccccc4c3)c2)cc1 (centres unmarked) | 17.5
48 | Cc1ccc(S(=O)(=O)N2CCN(C(=O)c3ccccn3)CC2)cc1 | 9.2
49 | Cc1nn(C(=O)c2cccnc2)c(C)c1C | 0.855
50 | CC(C)CN=Cc1c(O)c([N+](=O)[O-])cc2oc3c(c12)CCCC3 | 0.113
51 | O=C(CSC1=NCCS1)NC(NC(=O)CSC1=NCCS1)c1ccccc1 | 18.6
52 | N#Cc1ccc(OCC(=O)Nc2ccncc2)cc1 | 18.1
53 | Cc1cc(NC(=O)CSc2nnc(-c3ccncc3)n2Cc2ccccc2)n(-c2ccccc2)n1 | -58.8
54 | O=C(NCc1ccc2c(c1)OCO2)C1CC(=O)N(C2CCCCCC2)C1 (centres unmarked) | -11.3
55 | COc1ccc(NC(=O)c2ccc(Cl)nc2)cc1S(=O)(=O)N1CCCCC1 | -59
56 | CN=C1S/C(=C\c2ccc(OCC(=O)OC)c(OC)c2)C(=O)N1C | 12.6
57 | O=C(c1ccc2nccnc2c1)N1CCCC(N2CCN(c3ccc(F)cc3)CC2)C1 (centres unmarked) | -9.66
58 | COc1ccc(NC(=O)NCCCN2CCCC2=O)cc1 | 4.11
59 | COc1cc2nc(N(CCN(C)C)C(=O)c3ccc(S(=O)(=O)N(C)CC4CCCO4)cc3)sc2cc1OC.Cl (centres unmarked) | -9.01
60 | Cc1c(C(=O)N(C)C)sc2nc(-c3ccccn3)[nH]c(=O)c12 | -2.71
61 | Cc1ccc(Sc2c([N+](=O)[O-])ncn2C)cc1 | 3.39
62 | CC(=O)Nc1ccc(S(=O)(=O)N2CCN(c3ccccn3)CC2)cc1 | -3.36
63 | O=C(O)C1CSC(c2ccccc2Cl)N1C(=O)c1ccc(Cl)cc1 (centres unmarked) | 14.9
64 | O=C(CCN1C(=O)NC2(CCCC2)C1=O)Nc1cccc(S(=O)(=O)N2CCOCC2)c1 | 10.7
65 | c1ccc(N2CCN(c3ncnc4scc(-c5cccs5)c34)CC2)cc1 | 9.87
66 | COC(=O)N1C(=O)[C@](c2ccc(Cl)cc2)(C(C)C)N1C(=O)OC | 7.07

Row | Compound | hERG current change (%, negative = inhibition) at 10uM [%]
67 | CCN(CC(=O)Nc1c(F)cccc1F)C(=O)Cc1csc(-c2ccc(OC)c(OC)c2)n1 | -2.82
68 | COc1ccccc1CNC(=O)C1CC2Cn3c(nc4ccccc43)C2N1C (centres unmarked) | -9.34
69 | Cc1ccc2[nH]cc(CCNS(=O)(=O)c3ccc(F)cc3)c2c1 | -4.39
70 | O=C(CCn1c(=S)oc2ccccc21)N1CCCCC1 | -7.1
71 | CC(=O)NCCC(Cc1ccccc1)c1ccco1 (centres unmarked) | 5.91
72 | CCc1cc(=O)oc2cc(C)cc(OCC(=O)NC(Cc3ccc(Cl)cc3)C(=O)O)c12 (centres unmarked) | -9.21
73 | O=C(CCc1nnc2ccc(NCc3ccccc3)nn12)NC1CCCC1 | 11.1
74 | Cc1ccc(N2CC(C(=O)NCCS(=O)(=O)N3CCN(c4ccccc4F)CC3)CC2=O)cc1 (centres unmarked) | 13.2
75 | Cc1ccc(-n2ncc3c2CC(C)(C)CC3NC(=O)c2ccccn2)cc1 (centres unmarked) | -73.7
76 | Cc1nn(-c2ccccc2)c(Cl)c1/C=N/NC(=O)c1ccccc1F | 14.6
77 | CCOC(=O)c1c(CSc2ccccc2)n(C)c2ccc(O)c(CN3CCN(C)CC3)c12 | -22.6
78 | CN(Cc1cccc(-n2cccn2)c1)Cc1cn(C)nc1-c1ccccc1F | 15.9
79 | Cc1sc(NC(=O)c2ccco2)c(CN2CCN(c3ccccc3)CC2)c1C | 7.18
80 | CCS(=O)(=O)Nc1cccc(C2=NN(C(=O)c3ccco3)C(c3ccco3)C2)c1 (centres unmarked) | -4.98
81 | COCCNC(=O)c1sc2nc(-c3ccccc3)cn2c1C | -11.5
82 | COCCCn1c(SCC(=O)NC2CCCCC2)nc2ccccc2c1=O | -16.9
83 | CN(C)CCCN(C(=O)COc1ccccc1)c1nc2c(Cl)cccc2s1.Cl | -66.9
84 | COCc1ccc(C(=O)N(C)CC2CCCN(CCc3ccc(Cl)cc3)C2)o1 (centres unmarked) | -78.9
85 | COc1ccc(NC(=O)N2CCN(c3cccc(C(F)(F)F)c3)CC2)cc1 | -1.89
86 | O=C1CC2(CCCCC2)Oc2ccc(F)cc21 | -4.03

Reference: paper PMC4336329 (PLoS ONE, 2015)
